Laboratory results reported in PubChem BioAssay (NCATS).
A number with no mark means an inactive call. Records with an inconclusive call do not appear. A call without a number means that no potency is given here. Active and inactive are the calls of the source. Unless noted, the call rests on the fitted dose curve; in most records, active means well fitted curve in the direction sought with a large enough effect; inconclusive means small, poorly fitted or top-dose-only effect, or another doubt; inactive means no such curve, though single readings can be large; an effect the other way counts as inactive or inconclusive.

Legend:
[1] = target: Arylsulfatase A (Homo sapiens) (UniProt P15289); experiment: qHTS screen for enhancers of Arylsulfatase A (ASA1): LOPAC Validation Assay (AID 720538)
Sequence of Arylsulfatase A (Homo sapiens) (P15289 whole entry, looked up): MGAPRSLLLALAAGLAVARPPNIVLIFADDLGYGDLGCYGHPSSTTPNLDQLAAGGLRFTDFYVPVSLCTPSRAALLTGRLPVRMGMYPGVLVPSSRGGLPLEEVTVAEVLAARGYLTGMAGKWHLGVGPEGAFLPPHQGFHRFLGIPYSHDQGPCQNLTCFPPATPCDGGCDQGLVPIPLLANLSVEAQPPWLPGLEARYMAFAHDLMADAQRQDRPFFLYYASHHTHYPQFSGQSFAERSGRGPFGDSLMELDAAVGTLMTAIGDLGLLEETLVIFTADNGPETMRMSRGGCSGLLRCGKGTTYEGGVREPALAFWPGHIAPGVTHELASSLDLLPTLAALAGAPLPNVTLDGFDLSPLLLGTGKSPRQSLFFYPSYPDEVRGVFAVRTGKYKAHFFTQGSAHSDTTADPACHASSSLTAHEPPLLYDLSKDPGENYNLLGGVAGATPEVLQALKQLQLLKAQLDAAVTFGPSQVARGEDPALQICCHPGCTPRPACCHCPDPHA
Outline: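 First, ASA-I179S fibroblasts from an MLD patient adhered for 6 hrs. Next, compounds were added for 48h. Then pNCS substrate (0.5mM final) with lysis buffer reacted 14h at room temperature before NaOH stop and fluorescence measurement.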

[2] = qHTS for compounds that reverse cellular toxicity of Amyloid beta (A-beta) peptide in yeast: LOPAC Validation Assay (AID 720559)
Outline: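 Activity is expressed relative to DMSO and an equimolar ferric chloride/clioquinol mix. Compounds were pinned into medium with A-beta-expressing yeast, grown 48 hr at 30 C, then read by absorbance at 600 nm.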

[3] = qHTS for Activators of Parkin Expression: LOPAC Validation Assay (NLuc Reporter) (AID 720572)
Outline: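 Cells harboring the Parkin-promoter coincidence reporter were treated for 24 h at seven concentrations. NLuc output was measured sequentially after the FLuc channel and scaled between DMSO and positive control values.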

[4] = target: Nuclear receptor ROR-gamma (Homo sapiens) (UniProt P51449); experiment: qHTS assay for small molecule antagonists of the retinoid-related orphan receptor gamma (ROR-gamma) signaling pathway (AID 651802);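 further: CHO cells with doxycycline-induced ROR-gamma expression; luciferase reporter luminescence driven by ROR response element; series mostly up to about 92 µM; nearly all actives have a fitted effect of over 60% in size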
Sequence of Nuclear receptor ROR-gamma (Homo sapiens) (P51449 whole entry, looked up): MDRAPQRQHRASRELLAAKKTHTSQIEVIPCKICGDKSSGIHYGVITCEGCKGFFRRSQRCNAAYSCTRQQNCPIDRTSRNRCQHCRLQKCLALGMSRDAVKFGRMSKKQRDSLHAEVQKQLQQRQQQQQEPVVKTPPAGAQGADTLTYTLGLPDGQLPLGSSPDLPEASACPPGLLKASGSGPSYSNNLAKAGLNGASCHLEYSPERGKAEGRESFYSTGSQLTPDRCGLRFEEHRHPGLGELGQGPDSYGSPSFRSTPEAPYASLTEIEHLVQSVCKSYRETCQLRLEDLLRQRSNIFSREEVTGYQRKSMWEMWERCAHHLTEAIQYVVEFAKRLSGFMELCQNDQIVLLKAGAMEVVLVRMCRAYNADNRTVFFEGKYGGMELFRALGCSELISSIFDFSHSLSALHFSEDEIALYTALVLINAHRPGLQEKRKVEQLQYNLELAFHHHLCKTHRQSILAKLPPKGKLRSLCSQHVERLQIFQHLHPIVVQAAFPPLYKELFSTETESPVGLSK
Outline: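 Doxycycline-induced reporter activity in engineered CHO cells (TET-inducible ROR, RORE-LUC) was measured by luminescence after 16hr compound exposure at 37C.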

[5] = qHTS for Activators of Parkin Expression: LOPAC Validation Assay (FLuc Reporter) (AID 720573)
Outline: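 A neuronal cell line harbouring FLuc and NLuc reporters behind the Parkin promoter was exposed to compounds for 24 h. Firefly luciferase signal, measured after 10 min with detection reagent, was scaled to DMSO and positive-control wells.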

[6] = qHTS assay for small molecule agonists of the antioxidant response element (ARE) signaling pathway measured by Nrf2-dependant transcriptional activity (AID 720636; active means well fitted curve in the direction sought with a large enough effect in the repeat runs; an effect the other way counts as inactive or inconclusive;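 further: HepG2 cells with an ARE-driven luciferase reporter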)
Outline: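 Nrf2-dependent transcription is measured in ARE-luc HepG2 cells: compound is applied for 16 hr at 37 C after a 6 hr attachment period, and luciferase activity is quantified by luminescence using ONE-Glo.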

[7] = qHTS assay for small molecule antagonists of the retinoid-related orphan receptor gamma (ROR-gamma) signaling pathway - cell viability counter screen (AID 720652; active means well fitted curve in the direction sought with a large enough effect in the repeat runs; an effect the other way counts as inactive or inconclusive;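 further: CHO reporter cells with doxycycline-induced ROR-gamma expression; series mostly up to about 92 µM; compound exposure lasted 16 hr before ATP read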)
Outline: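 ATP-based viability readout in the ROR-gamma reporter CHO cells after 16 hr compound exposure under doxycycline induction.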

[8] = qHTS assay for small molecule agonists of the antioxidant response element (ARE) signaling pathway measured by Nrf2-dependant transcriptional activity - cell viability counter screen (AID 720653; active means well fitted curve in the direction sought with a large enough effect in the repeat runs; an effect the other way counts as inactive or inconclusive); settings: ARE-bla HepG2 viability, CellTiter-Glo ATP luminescence, 16 h; active compounds read low
Outline: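 ARE-bla HepG2 cells (2,000/well) rested 5 hrs at 37C/5% CO2, then exposed to compounds in DMSO for 16 hrs. Viability was read in the same wells as intracellular ATP by luminescence, 30 min at room temperature after reagent addition.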

Compound: NC1C=CC=C(C(=O)O)C1 (configuration not stated)
- Potency [1]: inactive
- outcome [2]: inactive
- Potency [3]: inactive

Compound: CC(=O)C(C)=O
- outcome [4]: inactive
- outcome [2]: inactive
- Potency [3]: inactive
- Potency [5]: inactive
- outcome [6]: inactive
- outcome [7]: inactive
- max response [8]: -2.25%

Compound: CCC(=O)N1CCN(C(=O)c2ccccc2)CC1
- Potency [1]: inactive
- outcome [2]: inactive
- Potency [3]: inactive

Compound: COc1ccc2c(c1)CCC1C2CC[C@@]2(C)C1CC[C@@H]2NCCCCCCN1C(=O)C=CC1=O (some centres not stated)
- Potency [1]: inactive
- outcome [2]: inactive
- Potency [3]: inactive

Compound: NCC(O)c1ccc(O)c(O)c1 (configuration not stated)
- Potency [1]: inactive

Compound: CN(C)C(=O)/N=N/C(=O)N(C)C
- Potency [1]: inactive
- outcome [2]: inactive
- Potency [3]: inactive

Compound: O=C(O)c1cc2cc(F)ccc2[nH]1
- Potency [1]: inactive
- outcome [2]: inactive
- Potency [3]: inactive

Compound: CC(N)(Cc1ccc(O)cc1)C(=O)O (configuration not stated)
- Potency [1]: inactive

Compound: CO/N=C(\C(=O)N[C@@H]1C(=O)N2C(C(=O)O)=C(CSc3nc(=O)c(O)nn3C)CSC12)c1csc(N)n1 (some centres not stated)
- Potency [1]: inactive
- outcome [2]: inactive
- Potency [3]: inactive

Compound: N=C(N)SCCN
- Potency [1]: inactive
- outcome [2]: inactive
- Potency [3]: inactive

Compound: CC(=O)N[C@@H](Cc1c[nH]c2ccccc12)C(=O)OCc1cc(C(F)(F)F)cc(C(F)(F)F)c1
- Potency [1]: inactive
- outcome [2]: inactive
- Potency [3]: inactive

Compound: CC1CNCCN1S(=O)(=O)c1cccc2cnccc12 (configuration not stated)
- Potency [1]: inactive
- outcome [2]: inactive

Compound: COc1cc(C(O)CO)ccc1O (configuration not stated)
- Potency [1]: inactive
- outcome [2]: inactive
- Potency [3]: inactive

Compound: CCN1C(=O)C=CC1=O
- Potency [1]: inactive
- outcome [2]: inactive
- Potency [3]: inactive

Compound: C[C@@]1(C2CCCC2)Cc2cc(OCC(=O)O)c(Cl)c(Cl)c2C1=O
- Potency [1]: inactive
- outcome [2]: inactive
- Potency [3]: inactive

Compound: CNC(=O)c1cc2c(cn1)[nH]c1ccccc12
- Potency [1]: inactive
- outcome [2]: inactive
- Potency [3]: inactive
